The values that follow come from PubChem BioAssay AID1445 (SRMLSC, 2008).

“And” between values parts separate entries of the source, which are not always exact repeats. Equal entries are not always repeated. The whole screen tested about 220,000 compounds, of which about 910 (0.41%) were called active. The list comes from a sample in which actives are over-represented; it also holds similar structures and randomly drawn compounds. Results with a measured potency or affinity are listed apart. Values without a mark were called inactive.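 The calls were made as follows: active = primary inhibition above the hit cutoff, then over 50% inhibition at one or more dose response concentrations (cut at about 23% in these data, passing the limit was not always enough); inconclusive = conflicting primary data, or primary hits not chosen for dose response; inactive = low primary inhibition, or under 50% at every dose.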

Aminopeptidase N (Plasmodium falciparum (isolate 3D7)), sequence (O96935 whole entry, looked up): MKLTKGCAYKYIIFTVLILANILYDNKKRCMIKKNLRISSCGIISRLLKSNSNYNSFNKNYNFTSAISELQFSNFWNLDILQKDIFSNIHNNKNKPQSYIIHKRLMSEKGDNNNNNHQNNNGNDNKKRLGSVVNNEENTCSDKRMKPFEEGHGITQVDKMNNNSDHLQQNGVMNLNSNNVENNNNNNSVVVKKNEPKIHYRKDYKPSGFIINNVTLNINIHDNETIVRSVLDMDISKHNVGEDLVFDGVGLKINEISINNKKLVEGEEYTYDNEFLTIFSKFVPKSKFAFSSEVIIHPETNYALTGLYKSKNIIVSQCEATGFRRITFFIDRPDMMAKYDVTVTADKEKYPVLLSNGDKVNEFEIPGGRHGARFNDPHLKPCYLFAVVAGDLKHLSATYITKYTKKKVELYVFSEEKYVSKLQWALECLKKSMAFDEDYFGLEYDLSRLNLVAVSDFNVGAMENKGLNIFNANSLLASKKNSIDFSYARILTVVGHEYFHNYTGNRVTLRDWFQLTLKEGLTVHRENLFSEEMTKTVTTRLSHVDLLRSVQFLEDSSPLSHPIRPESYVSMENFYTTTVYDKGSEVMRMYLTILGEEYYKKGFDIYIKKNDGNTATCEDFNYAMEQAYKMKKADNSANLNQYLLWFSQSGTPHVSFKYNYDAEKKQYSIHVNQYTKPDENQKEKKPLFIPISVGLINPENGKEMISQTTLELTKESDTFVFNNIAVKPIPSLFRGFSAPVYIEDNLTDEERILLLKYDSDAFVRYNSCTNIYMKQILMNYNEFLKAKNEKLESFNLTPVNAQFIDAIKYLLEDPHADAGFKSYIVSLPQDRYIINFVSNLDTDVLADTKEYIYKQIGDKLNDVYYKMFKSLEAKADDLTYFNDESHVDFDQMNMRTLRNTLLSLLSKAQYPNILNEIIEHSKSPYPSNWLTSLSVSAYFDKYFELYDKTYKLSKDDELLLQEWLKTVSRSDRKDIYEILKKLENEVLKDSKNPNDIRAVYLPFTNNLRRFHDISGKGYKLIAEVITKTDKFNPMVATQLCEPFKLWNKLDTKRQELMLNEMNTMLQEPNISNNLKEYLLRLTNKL

The assay addresses Aminopeptidase N (Plasmodium falciparum (isolate 3D7)) (UniProt O96935). As to the kind of experiment: P. falciparum M1AAP inhibitors, biochemical, fluorogenic H-Leu-NHMec substrate, 1536-well (AID 1445).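 Also: plate controls were DMSO full reaction for no effect and no enzyme background for full effect.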 The settings on record: recombinant M1AAP, H-Leu-NHMec fluorogenic kinetic assay; at 30 µM, stronger effect = higher value unless noted.
What is called inhibition is the drop in the measured response relative to a control, in per cent. Consider `CC1(C)OC(=O)C(=NNc2ccccc2[N+](=O)[O-])C(=O)O1`, for which the inhibition was 9.4%.

Regarding `O=C(Nc1cccc(C(F)(F)F)c1)c1ccc2nc(-c3ccco3)c(-c3ccco3)nc2c1`, the inhibition is 23.9% (active).

For `COC(=O)Cc1cc(=O)oc2cc(OC)ccc12`, the inhibition is 1.65%.

Regarding `COc1cccc(NC(=O)C2CCCN(S(=O)(=O)c3cccc4cccnc34)C2)c1` (centres undefined), the inhibition was 4.01%.

For the molecule `COc1cc(C=O)ccc1OS(=O)(=O)c1ccc(NC(C)=O)cc1`, the inhibition is 7.57%.

As for `CCOc1c(OC(C)=O)ccc(/C=C2\N=C(SCC)SC2=O)c1[N+](=O)[O-]`, the inhibition is 9.88%.

As to `O=C(CC(Cc1ccccc1)c1ccco1)NC1CCCCC1` (centres undefined), the inhibition is 3.48%.

Turning to `CC(C)(CC(=O)O)Cc1nc(-c2ccc(Cl)cc2)no1`, the inhibition is -3.52%.

Consider `COC(=O)c1c(N2C(=O)Nc3ccccc3N2O)sc2c1CCCC2`, for which the inhibition was 9.84%.

On to `CC(/C=C1\SC(=S)N(NC(=O)c2ccccc2C)C1=O)=C\c1ccccc1`, for which the inhibition was 4.17%.

In the case of `COC(=O)N/N=C/c1cc(OC)c(O)c([N+](=O)[O-])c1`, the inhibition is 14.3%.

For `CCOc1ccccc1NC(=O)CSc1nc2nc(-c3cccs3)cc(C(F)(F)F)c2c(=O)[nH]1`, the inhibition is 3.01%.

For `C/C(=N\NC(=S)NC1CCCCC1)c1ccc(O)cc1`, the inhibition is -1.69%.

In the case of `CN(C)CCCNC(=S)Nc1ccc(Br)cc1`, the inhibition is -1.23%.

Take `CCc1nnc(NS(=O)(=O)c2ccc(NC(=S)NC(=O)/C=C/c3ccccc3)cc2)s1`: the inhibition was 13.3%.

As for `COc1ccc(S(=O)(=O)N2CCC(C(=O)NCc3ccccn3)CC2)cc1OC`, the inhibition was 2.6%.

In the case of `FC(F)(F)c1nc2ccccc2[nH]1`, the inhibition was -1.24%.

For the molecule `Cn1c(SCC(=O)N2CCOCC2)nnc1-c1cccc(NC(=O)c2ccccc2)c1`, the inhibition is 16.6%.

For the molecule `CC(C)CNS(=O)(=O)c1ccc(CCC(=O)Nc2ccc3c(c2)OCCO3)cc1`, the inhibition is 9.09%.

Turning to `Cc1c(/C=N/NC(=O)c2cc(C(C)(C)C)[nH]n2)c2ccccc2n1C`, the inhibition is 4.3%.

Take `Nc1ccnn1Cc1ccc(Br)s1`: the inhibition was 14.7%.

For the molecule `Cc1occc1C(=O)NNC(=O)c1ccccc1Br`, the inhibition was -1.69%.

For the molecule `O=C(CCCn1cnc([N+](=O)[O-])n1)Nc1cccc(O)c1`, the inhibition was 4.83%.

In the case of `CCOC(=O)c1ccccc1NC(=O)c1cn(-c2ccc(C)c(C)c2)c(=O)c2ccccc12`, the inhibition is 1.24%.

In the case of `COc1ccc(OC)c(S(=O)(=O)N2CCC(C(=O)NCc3ccccc3OC)CC2)c1`, the inhibition is 3.04%.

For the molecule `COc1ccc(NC(=O)CSc2nnc(Cc3cccn3C)n2-c2ccc(OC)cc2)cc1`, the inhibition was 5.21%.

`O=C1CC(N(Cc2ccc3c(c2)OCO3)C(=O)Nc2ccc(F)cc2)C(=O)N1c1ccccc1` (centres undefined): the inhibition is 20.8%.

Regarding `N/C(=N\OC(=O)c1cnn(-c2ccccc2)c1C(F)(F)F)c1ccc(C(F)(F)F)cc1`, the inhibition was 13.2%.

With `CC(C)Cn1c(CN2C(=O)c3ccccc3C2=O)nc2ccccc2c1=O`, the inhibition is -3.16%.

With `Nc1c(C(=O)N2CCCCC2)sc(=S)n1-c1ccccc1`, the inhibition is 0.35%.

For the molecule `CCn1c(SCC(=O)Nc2nc3ccccc3s2)nnc1-c1ccc(Br)cc1`, the inhibition is 4.22%.

As to `CCc1nnc(N/N=C/c2c(Cl)cccc2Cl)n1N`, the inhibition is 1.62%.

`Cc1cc(Cl)ccc1OCCCC(N)=O`: the inhibition was 1.94%.

Take `CCCc1cc(=O)[nH]c(Nc2cc(OC)ccc2OC)n1`: the inhibition was -0.31%.

As for `Cn1c(SCc2ccccc2)nc2ccsc2c1=O`, the inhibition was 2.71%.

For `CC(C)(C)NC(=O)CN(Cc1ccc2c(c1)OCO2)C(=O)CCC(=O)Nc1nccs1`, the inhibition is 3.84%.

On to `COCCn1c(SCc2cc(C(C)=O)ccc2OC)nc2cc(Cl)ccc2c1=O`, for which the inhibition was 2.27%.

Turning to `O=c1c2ccccc2nc(SCc2cc(F)ccc2F)n1C1CCCC1`, the inhibition was 6.96%.

`COc1ccc([N+](=O)[O-])cc1NS(=O)(=O)c1cccc(C(=O)O)c1`: the inhibition is 7.17%.

Consider `COc1cc([N+](=O)[O-])ccc1-c1ccc(/C=N/NC(N)=O)o1`, for which the inhibition was 0.13%.

In the case of `COc1ccc(OCCC(=O)OCC(=O)Nc2cccc(Br)c2)cc1`, the inhibition was 2.82%.

In the case of `O=C(Nc1cccc2cccnc12)c1ccc2c(c1)OCCO2`, the inhibition is 3.45%.

Take `N#C/C(=N\Nc1ccccc1Cl)C(=O)c1ccccc1`: the inhibition was 12.7%.

On to `CCC(CC)C(=O)NN(C(=O)c1ccncc1)C1CC(=O)N(c2ccccc2)C1=O` (centres undefined), for which the inhibition is 0.84%.

`COc1cc(C2c3c(-c4ccccc4)n[nH]c3C(=O)N2c2ccc(C(=O)O)cc2)ccc1O` (centres undefined): the inhibition was 14.8%.

As to `COc1ccc(-n2c(SCC(=O)NCCC(C)C)nc3ccsc3c2=O)cc1`, the inhibition was -0.48%.

For `CCOC(=O)NN1C(=O)c2ccccc2NC1(C)C`, the inhibition is 13.7%.

As for `CCOc1cc(C2C3=C(CC(C)(C)CC3=O)OC3=C2C(=O)CC(C)(C)C3)cc([N+](=O)[O-])c1O`, the inhibition is 14.2%.

With `CC(C)Sc1nc2c(c(=O)n1C)SC(C)C2` (centres undefined), the inhibition is 11.9%.

As to `Cc1cc(C)n2nc(C(=O)NCc3ccco3)cc2n1`, the inhibition was 8.12%.

Take `CCC(CC)C(=O)OCC(=O)Nc1ccc(S(=O)(=O)N2CCOCC2)cc1OC`: the inhibition was -0.13%.

For the molecule `Cc1ccc(C2=Nc3ccc(Br)cc3C(c3ccncc3)=NN2)cc1`, the inhibition is -0.32%.

As for `CCCNC(=O)c1ccc2c(=O)n3c(-c4ccc(C)cc4)csc3nc2c1`, the inhibition was 10%.

Consider `COc1cc(C2C(C#N)=C(N)Oc3n[nH]c(-c4cccnc4)c32)cc(Br)c1O` (centres undefined), for which the inhibition is 17.3%.

Take `O=C(NCc1n[nH]c(=S)n1-c1ccc(Br)cc1)c1ccc(S(=O)(=O)N2CCOCC2)cc1`: the inhibition was 2.45%.

Regarding `NC(=NCCc1c[nH]c2ccccc12)NC(=O)c1ccc(Cl)cc1`, the inhibition is 2.62%.

For the molecule `Cn1c(=O)c(C(=O)COC(=O)c2cc(-c3ccccc3)nc3ccccc23)c(N)n(Cc2ccccc2)c1=O`, the inhibition is 3.89%.

With `CCN(C(=O)CSc1n[nH]c(-c2cccs2)n1)C1CCS(=O)(=O)C1` (centres undefined), the inhibition was -0.17%.

Regarding `O=C(Cn1cc(C(F)(F)F)ccc1=O)N/N=C/c1ccccc1O`, the inhibition is 1.53%.

As for `O=C(O)c1ccc(COc2ccccc2/C=C2\NC(=O)N(Cc3ccccc3)C2=O)cc1`, the inhibition is -0.49%.

Take `NS(=O)(=O)c1ccc(N/C=C\C(=O)c2ccncc2)cc1`: the inhibition was 13%.

On to `O=C(NC1CCCC1)C(c1ccccc1)N(C(=O)c1ccco1)C1CCCC1` (centres undefined), for which the inhibition is 17.7%.

For the molecule `Cc1nc2ccc(Cl)cc2nc1C`, the inhibition is 5.55%.

Take `O=C1Nc2ncccc2OC1CCO` (centres undefined): the inhibition was 1.94%.

In the case of `COc1ccc(C(C)=O)cc1CSc1nncn1C`, the inhibition is 4.42%.

As to `CCC1=NN2C(=N)/C(=C\c3cccn3-c3ccc(Cl)cc3)C(=O)N=C2S1`, the inhibition is 8.09%.

As for `Cc1ccccc1OCC(=O)NNC(=O)Nc1ccccc1`, the inhibition is 11.5%.

With `COc1ccc(O)c(C(=O)c2cc(C#N)c(=O)n(-c3ccc(Cl)cc3)c2)c1`, the inhibition was 4.39%.

`Cc1cc(NC(=O)c2ccc(N3CCCC3)c([N+](=O)[O-])c2)no1`: the inhibition is -2.39%.

In the case of `C=CCn1c(=O)/c(=C/c2ccc(Cl)cc2)s/c1=C(/C#N)c1nnc2n1CCCCC2`, the inhibition is 21.5%.

For `O=C(Nc1ccc(O)cc1C(=O)O)c1ccc2c(c1)C(=O)N(Cc1ccco1)C2=O`, the inhibition is 15.1%.

As for `CCCC(=O)c1cn(CC(=O)OC)c2ccccc12`, the inhibition is 1.35%.

As to `CC(C)CN(C(=O)COC(=O)c1ccccc1Sc1ccccc1C#N)C1CCS(=O)(=O)C1` (centres undefined), the inhibition was -1.64%.

Turning to `Cc1cc(C)nc(SCC(=O)Nc2ccc(S(=O)(=O)Nc3ncccn3)cc2)n1`, the inhibition is 3.26%.

Take `COc1ccc(-n2c(=S)[nH]c3cc(C(=O)NCc4ccco4)ccc3c2=O)cc1OC`: the inhibition was 7.75% and 12.6%.

Regarding `CCOC(=O)c1cc(-c2cc3ccccc3o2)nc2c1c(=O)[nH]c(=O)n2CCOC`, the inhibition is 6.31%.

Consider `COC(=O)c1ccc(COc2ccccc2/C=N/NS(=O)(=O)c2ccccc2)cc1`, for which the inhibition was 3.52%.

Turning to `COCCCNc1nc2ccccc2[nH]c1=O`, the inhibition is 7.88%.

Take `O=C(NNC(=O)c1cc(-c2ccccc2)nc2ccccc12)Nc1cccc(Cl)c1`: the inhibition is 6.82%.

As for `CCC(=O)N1CCN(C(=O)CC)C1c1ccccc1`, the inhibition is 1.3%.

On to `O=c1c(-c2nc3ccccc3s2)cccn1Cc1ccc(Cl)cc1`, for which the inhibition is 2.06%.

For `COc1ccccc1-c1nn2c(C(F)(F)F)nnc2s1`, the inhibition was 4.63%.

Take `CSc1nc(-c2ccccc2)c(C#N)c(=O)[nH]1`: the inhibition is 2.21%.

With `Cc1ccc(Oc2ccc(OCC(=O)NC(C)C(=O)O)cc2)cc1` (centres undefined), the inhibition is 12.1%.

For the molecule `Clc1ccc(-c2nc(-c3cc4cc(Cl)ccc4o3)cs2)cc1`, the inhibition is 2.11%.

Take `Cc1cccc(C)c1NS(=O)(=O)c1ccc(OCCNS(C)(=O)=O)cc1`: the inhibition is -0.18%.

As for `COc1ccccc1N1CCN(C(=O)CSc2ccccc2)CC1`, the inhibition is -1.68%.

Regarding `CCNS(=O)(=O)c1ccc(NC(=O)CC(C)c2ccccc2)cc1` (centres undefined), the inhibition was 1.21%.

In the case of `Cc1cc(/C=C2/C(=N)N3C(=NC2=O)SN=C3S(C)(=O)=O)c(C)n1-c1ccc(F)cc1`, the inhibition was 14.2%.
